The text below walks through data of ChEMBL document CHEMBL1961873, “Compounds: GSK PKIS; Assays: Nanosyn kinase panel” (2012).

Assay [1] concerns the target Mitogen-activated protein kinase kinase kinase kinase 4 (Homo sapiens) (UniProt O95819). The following applies: at 1 µM.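 Further: reported figure is an averaged inhibition value.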
Assay [2] concerns the target Dual specificity mitogen-activated protein kinase kinase 1 (Homo sapiens) (UniProt Q02750). To be noted: at 0.1 µM.
The target is the same in assay [3]. The following applies: at 1 µM.
Assay [4] concerns the target Misshapen-like kinase 1 (Homo sapiens) (UniProt Q8N4C8). The following applies: at 0.1 µM.
For assay [5] the target is unchanged. To be noted: at 1 µM.
The target in assay [6] is T1, Serine/threonine-protein kinase 4 (Homo sapiens) (UniProt Q13043).
T1 sequence (whole entry): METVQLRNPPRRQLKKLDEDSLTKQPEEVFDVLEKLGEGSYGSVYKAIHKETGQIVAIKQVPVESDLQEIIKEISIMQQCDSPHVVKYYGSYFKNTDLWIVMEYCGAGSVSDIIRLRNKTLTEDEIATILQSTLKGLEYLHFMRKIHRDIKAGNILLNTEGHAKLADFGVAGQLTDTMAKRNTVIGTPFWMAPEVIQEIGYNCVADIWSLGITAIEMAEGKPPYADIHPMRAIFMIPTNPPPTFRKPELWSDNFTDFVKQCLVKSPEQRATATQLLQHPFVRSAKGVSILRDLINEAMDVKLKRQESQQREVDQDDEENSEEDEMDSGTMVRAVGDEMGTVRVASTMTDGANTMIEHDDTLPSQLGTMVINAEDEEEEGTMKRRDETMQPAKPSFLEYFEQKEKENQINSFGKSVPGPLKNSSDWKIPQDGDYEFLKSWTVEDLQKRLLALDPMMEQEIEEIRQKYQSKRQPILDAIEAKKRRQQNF
To be noted: at 0.1 µM.

In assay [7] the target is T1, Serine/threonine-protein kinase 4 (Homo sapiens). The following applies: at 1 µM.
Assay [8] has as its target T2, Serine/threonine-protein kinase 3 (Homo sapiens) (UniProt Q13188).
T2 sequence (whole entry): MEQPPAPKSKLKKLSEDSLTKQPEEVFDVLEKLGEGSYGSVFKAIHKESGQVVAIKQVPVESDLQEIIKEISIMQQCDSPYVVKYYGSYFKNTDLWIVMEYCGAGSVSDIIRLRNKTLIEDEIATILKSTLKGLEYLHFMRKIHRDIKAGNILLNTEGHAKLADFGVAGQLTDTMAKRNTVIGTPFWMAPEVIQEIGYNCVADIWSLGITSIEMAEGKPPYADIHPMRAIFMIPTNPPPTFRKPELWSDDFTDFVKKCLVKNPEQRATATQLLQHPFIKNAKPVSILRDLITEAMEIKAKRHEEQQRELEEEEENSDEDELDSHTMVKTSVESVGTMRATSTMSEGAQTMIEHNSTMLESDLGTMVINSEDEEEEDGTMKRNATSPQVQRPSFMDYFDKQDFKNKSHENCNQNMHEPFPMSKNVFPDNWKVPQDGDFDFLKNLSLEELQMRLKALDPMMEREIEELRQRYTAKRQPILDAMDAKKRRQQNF
To be noted: at 0.1 µM.

The target of assay [9] is T2, Serine/threonine-protein kinase 3 (Homo sapiens). The following applies: at 1 µM.
Assay [10] deals with Serine/threonine-protein kinase 26 (Homo sapiens) (UniProt Q9P289). The following applies: at 0.1 µM.
For assay [11] the target is unchanged. To be noted: at 1 µM.
The target in assay [12] is Serine/threonine-protein kinase PAK 1 (Homo sapiens) (UniProt Q13153). The following applies: at 0.1 µM.
The target is the same in assay [13]. The following applies: at 1 µM.
Assay [14] deals with Serine/threonine-protein kinase PAK 2 (Homo sapiens) (UniProt Q13177). To be noted: at 0.1 µM.
The target is the same in assay [15]. To be noted: at 1 µM.
Assay [16] deals with Serine/threonine-protein kinase PAK 3 (Homo sapiens) (UniProt O75914). To be noted: at 0.1 µM.
Assay [17] has the same target. To be noted: at 1 µM.
The target of assay [18] is Serine/threonine-protein kinase PAK 5 (Homo sapiens) (UniProt Q9P286). The following applies: at 0.1 µM.
The target is the same in assay [19]. The following applies: at 1 µM.
Assay [20] concerns the target Serine/threonine-protein kinase PAK 6 (Homo sapiens) (UniProt Q9NQU5). The following applies: at 0.1 µM.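 Further: mean PAK6 inhibition reported from the GSK PKIS screen.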

Several values for one entry are separate records, joined by “and”; a condition that tells them apart may be missing. Equal entries are not always repeated.

Sequence of Serine/threonine-protein kinase PAK 1 (Homo sapiens) (Q13153 whole entry): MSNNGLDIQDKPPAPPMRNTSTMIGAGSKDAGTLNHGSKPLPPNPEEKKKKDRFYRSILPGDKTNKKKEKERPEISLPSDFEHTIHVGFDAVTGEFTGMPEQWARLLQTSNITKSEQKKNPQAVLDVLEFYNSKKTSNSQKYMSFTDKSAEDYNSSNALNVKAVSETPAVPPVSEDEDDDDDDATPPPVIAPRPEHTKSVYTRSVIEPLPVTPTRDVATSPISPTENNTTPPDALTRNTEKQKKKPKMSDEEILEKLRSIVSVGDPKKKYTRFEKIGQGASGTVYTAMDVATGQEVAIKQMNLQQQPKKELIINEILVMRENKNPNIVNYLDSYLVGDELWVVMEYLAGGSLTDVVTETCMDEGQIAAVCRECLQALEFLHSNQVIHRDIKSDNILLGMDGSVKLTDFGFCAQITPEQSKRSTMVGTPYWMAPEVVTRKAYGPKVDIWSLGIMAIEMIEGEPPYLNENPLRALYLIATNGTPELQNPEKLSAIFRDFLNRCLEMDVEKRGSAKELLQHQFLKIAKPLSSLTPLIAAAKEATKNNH
Sequence of Serine/threonine-protein kinase PAK 5 (Homo sapiens) (Q9P286 whole entry, looked up): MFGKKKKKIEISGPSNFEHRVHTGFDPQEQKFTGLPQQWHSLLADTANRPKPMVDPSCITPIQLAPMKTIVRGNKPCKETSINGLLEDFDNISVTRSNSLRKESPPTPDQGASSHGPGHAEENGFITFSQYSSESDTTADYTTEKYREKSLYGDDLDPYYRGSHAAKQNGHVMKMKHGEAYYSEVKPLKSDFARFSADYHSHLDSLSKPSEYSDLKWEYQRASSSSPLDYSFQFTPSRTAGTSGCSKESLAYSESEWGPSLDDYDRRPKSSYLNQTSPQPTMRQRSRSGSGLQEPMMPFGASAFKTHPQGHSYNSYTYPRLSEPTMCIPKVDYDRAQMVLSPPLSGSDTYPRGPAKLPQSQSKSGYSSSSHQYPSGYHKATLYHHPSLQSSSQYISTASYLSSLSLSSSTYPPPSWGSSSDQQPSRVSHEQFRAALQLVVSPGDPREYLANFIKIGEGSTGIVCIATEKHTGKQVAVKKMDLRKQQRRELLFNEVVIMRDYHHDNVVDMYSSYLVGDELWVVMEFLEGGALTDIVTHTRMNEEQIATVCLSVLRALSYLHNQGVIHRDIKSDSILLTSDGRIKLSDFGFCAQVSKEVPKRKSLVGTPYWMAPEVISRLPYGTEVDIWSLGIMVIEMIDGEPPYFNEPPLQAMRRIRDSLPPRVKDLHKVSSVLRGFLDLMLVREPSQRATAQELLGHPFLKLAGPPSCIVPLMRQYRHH
Sequence of Misshapen-like kinase 1 (Homo sapiens) (Q8N4C8 whole entry, looked up): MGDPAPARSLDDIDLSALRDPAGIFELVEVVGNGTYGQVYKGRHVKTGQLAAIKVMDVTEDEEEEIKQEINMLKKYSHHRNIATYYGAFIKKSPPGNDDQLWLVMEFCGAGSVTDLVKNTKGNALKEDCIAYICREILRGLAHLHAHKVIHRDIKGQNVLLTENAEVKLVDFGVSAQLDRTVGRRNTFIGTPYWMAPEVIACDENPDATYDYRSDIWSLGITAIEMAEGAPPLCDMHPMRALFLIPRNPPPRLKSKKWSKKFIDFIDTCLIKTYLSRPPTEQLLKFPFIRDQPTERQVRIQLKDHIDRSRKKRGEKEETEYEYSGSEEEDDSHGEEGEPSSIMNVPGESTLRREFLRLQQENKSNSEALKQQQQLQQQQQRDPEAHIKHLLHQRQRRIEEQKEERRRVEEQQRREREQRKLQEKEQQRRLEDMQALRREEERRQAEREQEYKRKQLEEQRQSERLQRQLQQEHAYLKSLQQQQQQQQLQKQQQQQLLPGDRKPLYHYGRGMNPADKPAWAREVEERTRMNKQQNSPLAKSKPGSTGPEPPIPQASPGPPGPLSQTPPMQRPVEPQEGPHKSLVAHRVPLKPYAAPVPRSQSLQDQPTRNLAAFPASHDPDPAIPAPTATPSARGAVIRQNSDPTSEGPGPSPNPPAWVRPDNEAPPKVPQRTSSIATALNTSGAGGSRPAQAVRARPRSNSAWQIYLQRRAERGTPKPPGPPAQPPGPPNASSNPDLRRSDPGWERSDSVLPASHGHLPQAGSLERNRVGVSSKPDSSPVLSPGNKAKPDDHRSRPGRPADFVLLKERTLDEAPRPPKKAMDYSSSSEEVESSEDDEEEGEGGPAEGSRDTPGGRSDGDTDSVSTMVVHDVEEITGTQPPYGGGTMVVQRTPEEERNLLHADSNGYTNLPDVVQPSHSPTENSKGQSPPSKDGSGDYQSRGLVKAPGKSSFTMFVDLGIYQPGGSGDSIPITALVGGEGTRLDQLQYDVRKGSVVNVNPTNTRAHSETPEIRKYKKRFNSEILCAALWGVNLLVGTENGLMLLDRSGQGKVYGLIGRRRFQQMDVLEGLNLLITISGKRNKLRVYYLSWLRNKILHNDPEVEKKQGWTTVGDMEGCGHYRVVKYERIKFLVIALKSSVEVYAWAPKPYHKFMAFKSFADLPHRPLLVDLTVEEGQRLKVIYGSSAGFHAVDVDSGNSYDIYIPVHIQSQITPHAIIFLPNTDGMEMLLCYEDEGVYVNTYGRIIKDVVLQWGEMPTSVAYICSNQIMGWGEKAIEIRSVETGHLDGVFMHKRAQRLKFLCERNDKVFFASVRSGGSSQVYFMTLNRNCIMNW
Sequence of Serine/threonine-protein kinase PAK 3 (Homo sapiens) (O75914 whole entry, looked up): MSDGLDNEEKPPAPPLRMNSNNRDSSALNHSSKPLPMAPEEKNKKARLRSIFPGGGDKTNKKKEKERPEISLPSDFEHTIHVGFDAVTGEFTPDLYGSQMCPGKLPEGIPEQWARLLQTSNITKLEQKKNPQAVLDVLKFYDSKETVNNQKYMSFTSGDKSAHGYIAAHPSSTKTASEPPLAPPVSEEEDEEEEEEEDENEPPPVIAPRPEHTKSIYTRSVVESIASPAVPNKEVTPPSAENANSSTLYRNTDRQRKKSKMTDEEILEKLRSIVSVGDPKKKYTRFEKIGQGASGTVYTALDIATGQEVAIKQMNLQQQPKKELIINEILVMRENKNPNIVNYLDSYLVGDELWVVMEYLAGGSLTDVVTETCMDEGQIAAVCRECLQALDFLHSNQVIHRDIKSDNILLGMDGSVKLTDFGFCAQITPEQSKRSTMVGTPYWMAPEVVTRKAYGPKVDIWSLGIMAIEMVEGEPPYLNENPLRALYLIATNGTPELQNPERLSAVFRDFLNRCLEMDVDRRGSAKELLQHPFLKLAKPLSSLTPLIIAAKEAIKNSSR
Sequence of Serine/threonine-protein kinase PAK 2 (Homo sapiens) (Q13177 whole entry): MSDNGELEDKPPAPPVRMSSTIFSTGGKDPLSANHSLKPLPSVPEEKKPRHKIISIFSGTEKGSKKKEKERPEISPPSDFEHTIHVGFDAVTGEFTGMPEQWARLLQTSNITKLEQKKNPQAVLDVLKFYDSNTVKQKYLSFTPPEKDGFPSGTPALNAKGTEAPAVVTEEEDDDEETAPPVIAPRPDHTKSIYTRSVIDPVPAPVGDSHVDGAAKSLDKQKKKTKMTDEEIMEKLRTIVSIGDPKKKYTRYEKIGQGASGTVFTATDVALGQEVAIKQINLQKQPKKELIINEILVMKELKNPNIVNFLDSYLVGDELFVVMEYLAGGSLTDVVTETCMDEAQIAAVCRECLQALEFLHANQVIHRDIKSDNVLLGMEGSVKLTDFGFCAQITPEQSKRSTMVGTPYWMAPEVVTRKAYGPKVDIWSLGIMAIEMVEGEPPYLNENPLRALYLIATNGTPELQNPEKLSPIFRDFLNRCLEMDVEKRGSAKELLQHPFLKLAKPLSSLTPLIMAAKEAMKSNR
Sequence of Serine/threonine-protein kinase 26 (Homo sapiens) (Q9P289 2-416 limits assumed): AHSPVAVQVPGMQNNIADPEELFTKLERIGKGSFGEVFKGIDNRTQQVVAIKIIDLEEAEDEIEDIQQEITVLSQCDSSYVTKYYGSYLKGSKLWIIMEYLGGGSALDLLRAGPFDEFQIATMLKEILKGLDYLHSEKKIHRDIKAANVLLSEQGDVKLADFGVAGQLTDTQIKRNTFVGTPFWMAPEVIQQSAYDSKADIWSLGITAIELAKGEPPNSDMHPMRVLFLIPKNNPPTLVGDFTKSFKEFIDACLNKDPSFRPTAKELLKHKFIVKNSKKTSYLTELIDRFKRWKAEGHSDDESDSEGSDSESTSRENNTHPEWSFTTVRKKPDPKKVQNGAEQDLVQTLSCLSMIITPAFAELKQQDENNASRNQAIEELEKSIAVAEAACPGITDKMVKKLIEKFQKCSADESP
Sequence of Serine/threonine-protein kinase PAK 6 (Homo sapiens) (Q9NQU5 whole entry, looked up): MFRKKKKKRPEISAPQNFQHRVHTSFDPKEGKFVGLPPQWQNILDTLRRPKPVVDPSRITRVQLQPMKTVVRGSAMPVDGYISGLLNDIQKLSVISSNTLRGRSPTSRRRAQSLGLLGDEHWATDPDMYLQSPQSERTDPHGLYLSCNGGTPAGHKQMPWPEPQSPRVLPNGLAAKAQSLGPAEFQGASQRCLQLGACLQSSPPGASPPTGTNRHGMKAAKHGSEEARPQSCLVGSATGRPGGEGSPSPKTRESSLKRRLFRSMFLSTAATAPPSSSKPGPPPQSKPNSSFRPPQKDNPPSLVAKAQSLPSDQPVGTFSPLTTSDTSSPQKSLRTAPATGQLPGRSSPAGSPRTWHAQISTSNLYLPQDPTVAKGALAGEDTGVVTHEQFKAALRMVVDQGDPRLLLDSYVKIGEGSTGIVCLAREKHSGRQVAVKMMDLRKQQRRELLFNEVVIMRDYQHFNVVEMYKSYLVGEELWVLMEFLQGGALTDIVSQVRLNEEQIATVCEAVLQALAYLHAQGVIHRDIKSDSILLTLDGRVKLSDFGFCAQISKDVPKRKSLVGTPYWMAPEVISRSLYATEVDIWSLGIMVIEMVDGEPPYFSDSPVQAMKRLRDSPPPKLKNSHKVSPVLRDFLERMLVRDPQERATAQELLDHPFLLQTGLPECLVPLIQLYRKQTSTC

By inhibition is commonly meant the drop in the measured response relative to a control, in per cent. On to `COc1cccc(-n2ncc3c(N/N=C/c4ccc(C(=O)NCCN(C)C)cc4)ncnc32)c1`, for which the inhibition in assay [1] turned out to be 78.1%; in assay [2] it was 2.77%; in [3] it was 4.04%; in [4], 23.1%; in assay [5], 64.8%; in assay [6], 4.6%. The inhibition in assay [7] is 10.1%; in assay [8] it was 4.33%; in [9], 6.3%; in assay [10], -1.8%; in [11] it was 0.63%; in assay [12], 7.17%. In addition, the inhibition in assay [13] is 5.32%; in assay [14] it was 1.01%; in [15], 1.56%; in [16], 2.69%; in assay [17], 3.69%; in [18], 12.8%. Moreover, the inhibition in [19] was determined as 7.55%; in assay [20], 1.68%.
Turning to `CS(=O)(=O)Nc1ccc(-c2cc(-c3ccccc3)cc(C(N)=O)c2N)cc1`, the inhibition in [1] came out at 16.6%; in [2], 3.57%; in assay [3], 2.74%; in [4], 0.77%; in [5], 10.4%; in [6] it was 0.24%. In addition, the inhibition is 0.83% in assay [7]; -1.12% in assay [8]; -0.76% in [9]; -1.2% in [10]; -0.88% in assay [11]; 4.98% in assay [12]. The inhibition in assay [13] was 4.78%; in assay [14] it was -0.21%; in assay [15], -0.16%; in assay [16], 0.92%; in assay [17], 3.38%; in assay [18], 1.42%. In addition, the values for the inhibition in [19] and in assay [20] were 0.16% and -9.24%, respectively.
Regarding `CN1CCC(n2cnc(-c3ccc(F)cc3)c2-c2ccnc(NCCO)n2)CC1`, the inhibition worked out at 17.5% in [1]; 4.13% in assay [2]; 5.25% in assay [3]; 7.76% in [4]; 15.8% in [5]; 7.06% in assay [6]. The inhibition was 10.4% in assay [7]; 7.55% in [8]; 9.48% in [9]; -1.24% in [10]; 1.34% in assay [11]; 5.86% in assay [12]. Further, the inhibition in [13] came to 7.1%; in assay [14], 2.03%; in [15] it was 2.52%; in assay [16], 3.99%; in [17], 3.76%; in assay [18], 0.7%. Besides, the inhibition amounted to 1.35% in assay [19] and 3.38% in assay [20].
Consider `Nc1ncnc2occ(-c3ccc(NC(=O)Nc4cc(C(F)(F)F)ccc4F)cc3)c12`, for which the inhibition in assay [1] is 22.3% and 6.15%; in assay [2] it was 1.15% and -1.72%; in assay [3] it was 2.3% and 0.44%; in [4], 6.26% and -2.13%; in [5], 19.9% and 2.27%; in assay [6] it was 4.27% and -2.54%. Further, the inhibition in [7] was 8.75% and 0.44%; in assay [8] it was 4.42% and -3.89%; in assay [9], 6.36% and -2.2%; in [10], 0.12% and -0.14%; in assay [11] it was 1.08% and -2.02%; in assay [12], 3.44% and -1.9%. Besides, the inhibition in assay [13] was 4.36% and -1.17%; in [14], 0.88% and -1%; in [15], 1.23% and -1.68%; in assay [16] it was 2.44% and -2.03%; in assay [17], 1.87% and -1.59%; in assay [18] it was -0.44% and -3.26%. Besides, the inhibition is -2.53% and -0.87% in [19]; 1.24% in [20].
With `COc1cc(Nc2ncc(-c3ccccc3)o2)cc(OC)c1`, the inhibition is 18.8% in assay [1]; 4.41% in assay [2]; 3.91% in assay [3]; 8.63% in assay [4]; 19.5% in [5]; 3.72% in assay [6]. Also, the inhibition in [7] was 6.2%; in assay [8] it was 6.11%; in assay [9], 6.9%; in assay [10], -1.04%; in assay [11], -4.28%; in assay [12] it was 6.86%. Moreover, the inhibition in assay [13] was found to be 6.69%; in assay [14] it was 1.76%; in [15], 1.6%; in [16], 4.74%; in [17] it was 3.26%; in assay [18], 2.83%. The inhibition in assay [19] came out at 4.51%; in assay [20] it was 0.07%.
In the case of `NS(=O)(=O)c1cccc(N/C=C2\C(=O)Nc3ccccc32)c1`, the inhibition amounted to 78.2% in [1]; 4.87% in assay [2]; 5.35% in [3]; 18.4% in assay [4]; 70.2% in assay [5]; 7.24% in [6]. In addition, the inhibition was 26.1% in assay [7]; 5.78% in assay [8]; 21.2% in assay [9]; -1.63% in assay [10]; -1.86% in assay [11]; 5.24% in [12]. The inhibition was 8.78% in [13]; 1.76% in [14]; 2.04% in [15]; 4.81% in assay [16]; 4.94% in assay [17]; -8.13% in assay [18]. In addition, the inhibition was -8.7% in [19] and 3.85% in assay [20].
